Screening results as filed in PubChem BioAssay.
This is a sample that favours compounds with a hit; in the whole collection about 9.5% have one here.
Pf growth 48h: P. falciparum growth inhibition at 48 hours (one generation). P. falciparum luciferase growth in erythrocytes, 48 h. Potency, µM (titrated, usually from 28.7 µM), hits mostly inhibitors. 5.9% of 310,000 active. AID 504832; active = well fitted inhibition curve with a large enough effect; inconclusive = small, poorly fitted or top-dose-only effect, or another doubt; inactive = no such curve, though single readings can be large or run the other way
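Luciferase-expressing parasites in RBCs, 2% Hct / 0.1% parasitemia final; RPMI 1640 + 0.5% Albumax; 37 C, 5% CO2, one generation; luminescence read-out, lower signal = inhibition.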
Pf growth 96h: inhibits malaria parasite growth, 96 h | P. falciparum luciferase reporter growth, 96 h | Potency, µM (doses to about 28.7 µM), hits mostly inhibitors | 6.9% of 320,000 active | AID 504834; active = well fitted inhibition curve with a large enough effect; inconclusive = small, poorly fitted or top-dose-only effect, or another doubt; inactive = no such curve, though single readings can be large or run the other way
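Erythrocytes infected with luciferase-expressing P. falciparum were dispensed at 2% hematocrit and 0.05% parasitemia (final), then incubated with compounds 96 hours at 37 C in 5% CO2. Luminescence after detection reagent addition reported growth.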
RE007 growth inh: less growth of the S. pombe RE007 Vpr strain. Potency, µM (series often up to 92.2 µM), hits mostly inhibitors. S. pombe RE007 Vpr strain, BacTiter-Glo ATP luminescence, 24 h. 0.21% of 360,000 active. AID 651644; active = well fitted falling curve with a large enough effect; inconclusive = small, poorly fitted or top-dose-only effect; inactive = no such curve, though single readings can be large or run the other way; also: nearly all actives have a fitted effect of over 50% in size
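Fission yeast RE007 carrying one integrated HIV-1 vpr copy, seeded at OD 0.01 in PMG+AL medium with 23 nL pinned compound. Grown 24 h at 30 degrees; viability read by BacTiter-Glo luminescence after 5 min.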
SARS PLP yeast: SARS-CoV PLP inhibition in yeast. 0.19% of 330,000 active. Potency, µM (doses to about 32.9 µM), usual class: activators. AID 485353. S. cerevisiae expressing SARS-CoV PLpro, growth rescue; also: nearly all actives have a fitted effect of over 55% in size
NS1 inh: influenza NS1 inhibition; Potency, µM (titrated, usually from 46.1 µM); 0.4% of 270,000 active; AID 2326; also: actives are rising curves; nearly all actives have a fitted effect of over 50% in size
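Compounds were scored for reversing the slow growth caused by influenza A NS1 in S. cerevisiae, measured by optical density at 600 nm. Assay medium contained 2% galactose at pH 6.0; NS1-free yeast of the same strain were the positive control.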
A number is an active result; . = inactive; ? = inconclusive; / = not tested or not shown. Unless noted, calls follow the shape of the full dose curve.

SMILES	Pf growth 48h	Pf growth 96h	RE007 growth inh	SARS PLP yeast	NS1 inh
c1ccc(-c2nn3c(C4COc5ccccc5O4)nnc3s2)cc1 (configuration not stated)	/	/	/	/	.
O=C(NCc1nc2ccccc2[nH]1)c1cccc(S(=O)(=O)N2CCCCC2)c1	.	.	.	.	.
COc1ccc(Nc2nc(NN)nc(Nc3ccc(OC)cc3)n2)cc1	9.28µM	3.29µM	.	.	.
O=Cc1cn(CCOc2ccccc2F)c2ccccc12	.	?	.	.	.
C(=C/c1nccc2c1[nH]c1ccccc12)/c1ccc2c(c1)OCO2	2.94µM	.	.	.	.
O=C(NCc1ccco1)C(C(=O)c1ccc(F)cc1)n1ccccc1=O (configuration not stated)	.	.	.	.	.
O=C1NC(c2ccccc2)=C(c2ccccc2)C1=O	.	10µM	?	.	.
Cc1ccc(NC(=O)C2(C)CCN2Cc2ccccc2OC(F)F)cc1 (configuration not stated)	/	/	.	/	/
Oc1ccccc1-c1cc(-c2ccccc2Cl)[nH]n1	.	/	?	/	.
COC(=O)C(CC(=O)c1ccc(Br)cc1)n1nc(C)cc1C (configuration not stated)	.	.	28µM	.	.
CC[C@H]1OC(=O)C[C@@H](O)[C@H](C)[C@@H](O[C@@H]2O[C@H](C)C[C@H](N(C)C)[C@H]2O)[C@@H](CC=O)C[C@@H](C)C(=O)C=C[C@]2(C)O[C@H]2[C@@H]1C	4.7µM	0.33µM	/	.	.
COc1ccc(NS(=O)(=O)N2CCOCC2)cc1	?	?	.	.	.
C/C(=N\NC(=O)c1ccccc1OCc1ccc(F)cc1)c1ccccn1	1.5µM	4.1µM	.	.	/
CC(C)n1nnnc1C1c2ccccc2C(=O)N1Cc1ccccc1 (configuration not stated)	/	/	.	/	/
Fc1ccccc1OCCSc1ncnc2nc[nH]c12	.	4.65µM	.	.	.
Cc1ccc(C)n1-c1sc2c(c1C#N)CCC(C)C2 (configuration not stated)	/	6.6µM	.	.	.
Cc1ccc(N2C(=O)C3ON(c4ccccc4)C(c4ccncc4)C3C2=O)cc1 (configuration not stated)	.	/	.	.	.
O=S(=O)(NC(=NCc1ccccc1)c1ccc(F)cc1)c1ccc(Cl)cc1	.	.	.	.	.
Cn1ccc(C(=O)OCC(=O)Nc2ccccc2Cl)n1	.	?	.	.	.
O=C(NCc1ccccn1)C1CCC(=O)N1C1CCCCC1 (configuration not stated)	/	1.85µM	.	.	.
CCOC(=O)N1CCN(c2cc(=O)n(-c3ccccc3Cl)c(=O)[nH]2)CC1	.	.	.	.	?
CCOC(=O)c1cnc(SC)nc1Sc1cc(Cl)ccc1Cl	?	10.4µM	.	.	.
O=C(NCCCNC(=O)c1cnccn1)c1ccc(Cl)cc1	.	.	.	.	.
CCOC(=O)C1=CN(CC)S(=O)(=O)NC1c1ccc(C(F)(F)F)cc1 (configuration not stated)	/	/	.	.	/
Cn1nnc2cc(NC(=O)Nc3ccccc3F)ccc21	/	/	.	/	/
SMILES	Pf growth 48h	Pf growth 96h	RE007 growth inh	SARS PLP yeast	NS1 inh
Cc1ccc(C(=O)N/C(=C/c2ccccc2)C(=O)NC(Cc2ccccc2)C(=O)O)cc1 (configuration not stated)	.	.	.	.	.
COc1cc2cc(CN(CCc3cccc(C)c3)C(=S)NCCCN(C)C)c(=O)[nH]c2cc1OC	13µM	.	/	.	.
CCOc1ccc(CC(=O)Nc2sc(Cc3ccccc3)c(C)c2C(N)=O)cc1OCC	?	9.3µM	.	.	.
C(=C\c1ccccc1)/CN1CCN(C(c2cccc3ccccc23)c2nnnn2-c2ccc3c(c2)OCCO3)CC1 (configuration not stated)	/	/	.	/	/
CCOC(=O)CCc1nc2ccccc2[nH]1	/	/	.	.	.
CCOc1ccc(C(=O)Nc2ccc3nc(N4CCN(CC)CC4)cc(C)c3c2)cc1	2.3µM	.	.	.	.
CN(CC(=O)Nc1ccc(Cl)c(C(F)(F)F)c1)C(=O)c1cccc(N2C(=O)CCC2=O)c1	.	?	.	.	/
Cc1ccc(NS(=O)(=O)c2ccc(C(=O)N3CC(C)OC(C)C3)cc2)cc1 (configuration not stated)	?	13.1µM	.	.	.
